Assay outcomes as filed in PubChem.
Shown are actives, neighbours in structure and some others; about 3.6% of the full set was active somewhere.
SARS 3CLpro inh – SARS-CoV 3CLpro protease inhibition; recombinant SARS-CoV 3CLpro, quenched FRET peptide cleavage; actives 0.14% (n = 290,000); P0C6X7; inhibition, % at 6 µM; in the data active = inhibition above about 12%
BJeLR viability – BJeLR cell viability loss | BJeLR (HRASV12) viability, CellTiter-Glo ATP luminescence, 48 h | AID 1554 | inhibition, % (test concentration not listed) | actives 0.17% (n = 300,000); in the data active = inhibition above about 50%; inconclusive = no clear call, values can overlap the other calls
BoNT F protease – blocks Botulinum neurotoxin F light chain protease | Multiplex microsphere protease cleavage assay, flow cytometry | inhibition, % at 10 µM | actives 0.22% (n = 360,000) | AID 588497; in the data active = inhibition above about 35%, passing the limit was not always enough; inconclusive = no clear call, values can overlap the other calls; note: plate controls were buffer without enzyme for full effect and enzyme alone for no effect
Anthrax LF prot – inhibitors of Bacillus anthracis lethal factor protease; P15917; multiplex microsphere protease cleavage assay, LF; inhibition, % at 10 µM; actives 0.12% (n = 360,000); AID 588501; note: plate controls were buffer without enzyme for full effect and enzyme alone for no effect
Target sequence (P15917 whole entry, looked up): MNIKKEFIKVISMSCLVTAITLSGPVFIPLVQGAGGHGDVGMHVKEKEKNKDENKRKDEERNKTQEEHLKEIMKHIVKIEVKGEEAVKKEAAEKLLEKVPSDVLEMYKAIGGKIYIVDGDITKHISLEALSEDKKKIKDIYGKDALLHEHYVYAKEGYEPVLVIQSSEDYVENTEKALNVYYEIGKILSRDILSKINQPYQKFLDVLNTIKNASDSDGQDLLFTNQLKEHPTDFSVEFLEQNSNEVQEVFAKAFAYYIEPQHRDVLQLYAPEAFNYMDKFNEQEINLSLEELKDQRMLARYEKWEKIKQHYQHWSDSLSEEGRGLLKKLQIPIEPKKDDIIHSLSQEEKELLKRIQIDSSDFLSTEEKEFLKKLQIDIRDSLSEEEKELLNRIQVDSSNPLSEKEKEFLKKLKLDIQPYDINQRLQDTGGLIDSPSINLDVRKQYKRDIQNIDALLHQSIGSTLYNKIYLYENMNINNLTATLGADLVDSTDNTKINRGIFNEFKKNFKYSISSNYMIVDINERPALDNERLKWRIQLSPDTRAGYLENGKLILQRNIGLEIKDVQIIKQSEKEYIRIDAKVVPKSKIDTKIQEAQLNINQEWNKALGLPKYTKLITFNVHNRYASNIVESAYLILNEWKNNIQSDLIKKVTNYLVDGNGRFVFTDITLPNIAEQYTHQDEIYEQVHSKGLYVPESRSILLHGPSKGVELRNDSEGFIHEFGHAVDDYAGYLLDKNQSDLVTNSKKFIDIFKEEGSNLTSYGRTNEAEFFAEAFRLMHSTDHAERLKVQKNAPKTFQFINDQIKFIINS
BoNT-A LC inh2 – BoNT A light chain protease inhibition; multiplex microsphere protease substrate cleavage, flow cytometry; inhibition, % at 10 µM; actives 0.17% (n = 360,000); AID 588499; note: plate controls were buffer without enzyme for full effect and enzyme alone for no effect
Bead autofluor – counter-screen for toxin protease inhibitors: compound fluorescence | compound autofluorescence counterscreen, microsphere flow cytometry; active compounds read high | fluorescence intensity (test concentration not listed) | actives 3.1% (n = 360,000); in the data active = fluorescence intensity above about 16000; inconclusive = no clear call, values can overlap the other calls
An asterisk follows results filed as active; ? = inconclusive; nt = no result shown. Cut-off read from the data, not from the text of the source, unless noted: active = inhibition above about 30%; inconclusive = no clear call, values can overlap the other calls; inactive = below that.

SMILES	SARS 3CLpro inh	BJeLR viability	BoNT F protease	Anthrax LF prot	BoNT-A LC inh2	Bead autofluor
CN1CCN(S(=O)(=O)c2ccc(Cl)c(C(F)(F)F)c2)CC1	nt	nt	4	4	0	3630
CN(C)/C=C(/C(=O)c1ccc(Cl)cc1)S(=O)(=O)c1ccc(Cl)cc1	0	-1	-5	-1	-1	16355*
CCOC(=O)c1sc(NC(=O)CSc2nc(C)cc(-c3ccccc3)n2)c(C#N)c1C	0	-19	-1	-7	2	19559*
Cc1cc(C)n(CC(O)COc2ccc(OCC(O)Cn3nc(C)cc3C)cc2)n1 (stereo not given)	1	nt	nt	nt	nt	nt
CC(C)CCn1c(=O)c(C(=O)Nc2ccccc2S(N)(=O)=O)c(O)c2ccccc21	-2	-16	-5	-3	-2	22781*
COc1cccc2cc(/C(=N/O)c3ccc(Br)cc3)oc12	-1	3	-2	-1	0	3510
CCOc1cc(CNc2ncc(-c3ccc(OC)cc3)n2C)ccc1O	2	7	-4	-4	0	20656*
O=C(Cc1ccccc1)NCc1nc2ccccc2[nH]1	4	-8	-7	0	0	13584
O=C(COC(=O)CNC(=O)c1ccc(-c2ccccc2)cc1)NCc1ccco1	2	-4	2	3	-1	4378
Cc1ccc(S(=O)(=O)NCC(=O)Nc2ccc(C(F)(F)F)cc2)cc1	-1	-1	-2	-1	-1	23413*
COC(=O)c1sc(SC)c(-c2ccon2)c1C	8	1	2	0	0	5933
COc1cccc(C(=O)N(CN2CCCC2=O)c2cc(C)on2)c1	-4	0	-1	1	?	22265*
C=CCn1c(O)c(C(C)=NCc2ccco2)c(=O)[nH]c1=O	11	-2	0	0	0	21930*
COC(=O)c1ccccc1NC(=O)CSc1nnc(C(C)NC(=O)c2ccc(Cl)cc2Cl)n1C (stereo not given)	8	1	0	-5	-2	22829*
CCCn1c(=S)[nH]c2cc(C(=O)N3CCc4ccccc43)ccc2c1=O	-2	-3	-3	-1	-2	21147*
CCOC(=O)CCCCC(=O)c1[nH]c(=O)[nH]c1CSc1nnc2c3cc(Br)ccc3n(C)c2n1	-2	0	nt	nt	nt	nt
N[C@@H](Cc1ccccc1)c1nnc(SCc2ccccc2Cl)o1	0	-2	-5	1	?	19863*
CCOc1cccc(-c2nnc3sc(-c4cccs4)nn23)c1	0	8	0	1	-2	17165*
O=S(=O)(Nc1cc(Cl)ccn1)c1ccc(Cl)cc1	0	-2	-6	-2	-4	17683*
CNc1sc(C(=O)c2ccc(F)cc2)c(N)c1-c1nc2ccccc2s1	-3	0	8	21	19	18218*
COC(=O)NC(=S)N1CCOCC1	6	-5	-2	-7	1	9773
COc1ccc(C(C)(C)C)cc1NC(=O)COC(=O)CSCc1c(C)noc1C	nt	nt	1	-4	-2	?
Cn1cc(S(=O)(=O)N2CCOCC2)cc1C(=O)NCc1ccccc1Cl	-8	0	-3	-9	0	5125
C[C@H](CO)NC(=O)c1nc[nH]c1C(=O)N[C@H](C)c1ccccc1	nt	nt	0	-10	0	3737
Cc1cc([N+](=O)[O-])nn1CC(=O)NNC(=S)Nc1ccc(Cl)cc1	-1	15	-3	-2	-2	23664*
SMILES	SARS 3CLpro inh	BJeLR viability	BoNT F protease	Anthrax LF prot	BoNT-A LC inh2	Bead autofluor
Cc1[nH]c2ccccc2c1C(=O)COC(=O)Cn1c(C(F)(F)F)nc2ccccc21	-1	3	-4	-1	0	2691
CN(N=Nc1nc[nH]c1C(N)=O)C1CCCCC1	nt	nt	-8	-6	2	4119
O=C(NC1CCCCC1)N1CCN(C2CCCCC2)CC1	-1	-8	-3	-4	-1	23605*
COc1ccc(N(C)S(=O)(=O)c2ccc3c(c2)CCC(=O)N3)cc1	-2	-2	-2	-3	0	20669*
C/C(=C\C(=O)c1ccc(C)o1)Nc1ccc2c(c1)OCO2	-1	3	-12	-12	-2	23606*
O=C(NCCCn1ccnc1)c1cc(-c2ccc3c(c2)OCO3)on1	-5	-2	-2	1	0	20683*
Cc1ccccc1C(=O)Nc1sc(C)c(C)c1C(=O)c1ccccc1	1	1	1	-11	0	9972
c1ccc(Cc2nn3c(COc4ccccc4)nnc3s2)cc1	-7	5	-3	-1	-3	24302*
CSc1ccc(Cl)c(C(=O)N(C)CC(=O)Nc2ccc(N3CCOCC3)cc2)c1	nt	-4	4	-1	2	5055
Cc1cc(-c2ccc(C)c(S(=O)(=O)N3CCN(c4ccccn4)CC3)c2)on1	1	1	-5	-3	0	5698
CCNc1ccc(Br)cc(C(=O)/C=C/c2ccc(Cl)cc2)c1=O	3	-9	6	26	29	7902
O=C1CC(c2ccc(F)cc2)CC2=C1C(c1ccc([N+](=O)[O-])o1)Nc1ccccc1N2 (stereo not given)	2	-8	nt	nt	nt	nt
Cc1cc2cc(CN(CCCO)S(=O)(=O)c3cccc4nsnc34)c(=O)[nH]c2cc1C	2	-13	2	2	0	22386*
COc1ccc(OC)c(Nc2nc(-c3cccc([N+](=O)[O-])c3)nc3ccccc23)c1	-3	2	-8	-3	-4	25968*
CCOc1ccc(C(=O)Nc2c3c(nn2-c2cccc(Cl)c2)CS(=O)C3)cc1 (stereo not given)	-5	-15	-1	0	-1	22721*
Nc1nnc(Cc2c[nH]c3ccccc23)s1	5	-2	-3	2	1	23973*
CCCCC(=O)Nc1c(-c2ccc(OC)c(OC)c2)c(=O)c2ccccc2n1C	-3	7	21	-10	2	2890
CCOC(=O)c1c(N)sc2c(NC(C)=O)cccc12	0	1	nt	nt	nt	nt
O=C(c1ccc(S(=O)(=O)N2CCCC2)cc1)N1CCCc2ccccc21	-1	8	1	1	1	3630
COCCNC(=O)c1cc2c(=O)n3cccc(C)c3nc2n(Cc2ccncc2)c1=N	-3	-11	1	-7	1	5865
Cn1nc(C(F)(F)F)c(-c2ccc(Br)cc2)c1NC(=O)c1nccnc1C(=O)O	-1	-8	?	-5	-2	3850
CCCc1c(-c2ccc(O)cc2)nn(-c2ccc(O)cc2)c1-c1ccc(O)cc1	nt	5	-1	-10	0	6429
CSc1ccc(/C=N/NC(=O)c2cccs2)cc1	4	-11	45*	?	0	3499
O=[N+]([O-])c1cc(-c2nc3nc4ccccc4nc3n2CCc2ccccc2)cc([N+](=O)[O-])c1	4	-8	-4	2	0	6899
FC(F)(F)c1nc2nncn2c2c1CCCCC2	2	3	-7	-1	0	3235
CCCCn1cnc2cc(NCc3ccncc3)ccc21	3	0	4	0	4	19414*
CC(C)(C)C(=O)Nc1nnc(SCC(=O)NC2CC2)s1	-4	13	21	4	1	3844
O=C(CN1C(=O)NC2(CCCC2)C1=O)N1CCN(C(=O)c2ccco2)CC1	-5	-2	2	2	1	19470*
